Compounds without any hit were thinned out: in the full panel of roughly 79,000, 15% have a hit. Rule as the data show it: active = growth inhibition above about 70%; inactive = the rest.
Assays:
[1] = NCI Yeast Anticancer Drug Screen. Data for the rad50 strain (AID 155);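 also: 0% = growth of vehicle-only cultures of the same strain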; conditions: S. cerevisiae rad50 strain growth inhibition; at 50.0 µM; stronger effect = higher value
In short: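 Compounds were tested on a yeast strain with an engineered DNA damage repair alteration; the reported value is growth inhibition normalised to vehicle treatment.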

[2] = NCI Yeast Anticancer Drug Screen. Data for the mec2-1 strain (AID 157); conditions: S. cerevisiae mec2-1 strain, at 50.0 µM, stronger effect = higher value
In short: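 Compounds were applied to mec2-1 yeast cells. Their growth was then compared with that of vehicle-treated cultures to give growth inhibition.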

[3] = NCI Yeast Anticancer Drug Screen. Data for the sgs1 mgt1 strain (AID 161);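 also: 0% = growth of cultures given vehicle only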; conditions: S. cerevisiae sgs1 mgt1 strain, at 50.0 µM, stronger effect = higher value
In short: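 Growth of a repair-deficient yeast mutant was monitored after compound treatment and expressed as inhibition relative to vehicle-treated cultures.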

[4] = NCI Yeast Anticancer Drug Screen. Data for the cln2 rad14 strain (AID 165);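 also: 0% = growth equal to vehicle treated cultures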; conditions: S. cerevisiae cln2 rad14 strain, at 50.0 µM, stronger effect = higher value
In short: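 Strain: cln2 rad14 yeast, altered in cell cycle control and DNA damage repair. Read-out: growth inhibition vs vehicle.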

[5] = NCI Yeast Anticancer Drug Screen. Data for the bub3 strain (AID 167); conditions: S. cerevisiae bub3 mutant strain, at 50.0 µM, stronger effect = higher value
In short: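 Growth of a checkpoint-deficient yeast mutant is measured after compound exposure. Values represent inhibition relative to vehicle.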

[6] = NCI Yeast Anticancer Drug Screen. Data for the mlh1 rad18 strain (AID 175); conditions: S. cerevisiae mlh1 rad18 strain growth inhibition; at 50.0 µM; stronger effect = higher value
In short: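 A repair-deficient yeast strain is exposed to test compound, and growth is scored relative to vehicle-treated controls.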

Measured: growth inhibition

COC(=O)CC(=O)/C(=C/C(C/C=C(\C(=O)CC(=O)OC)C(=O)OC)OC)C(=O)OC (stereo unspecified)
inactive: [1] 40.1% | [2] 22.8% | [3] 8.9% | [4] 18.8% | [5] 3.85% | [6] 32.3%

CCOC(=O)/C(C)=C(/O)C(=O)OCC
inactive: [1] -45.2% | [2] -56.3% | [3] -22% | [4] -7.05% | [5] -40.2% | [6] -27.9%

CCOC(=O)C1(C)CCCCC1=O (stereo unspecified)
inactive: [1] 7.45% | [2] -6.55% | [3] 3.2% | [4] 7.95% | [5] 5.9% | [6] 2.95%

COc1cc(C2c3cc4c(cc3OC(N3CCNCC3)C2C)OCO4)cc(OC)c1OC (stereo unspecified)
inactive: [1] -17.5% | [2] -42.8% | [3] -27.8% | [4] -22.7% | [5] -3.6% | [6] -27.5%

CCCCCCCCCCCCCCCCCCCCCCCCC(O)C(=O)O (stereo unspecified) (tested in a mixture with another compound)
inactive: [1] -33% | [2] -31.4% | [3] -2.4% | [4] -23.2% | [5] 7.7% | [6] -0.45%

Cn1nnnc1NN(c1nnnn1C)C1C=CCC=C1
inactive: [1] 6.4% | [2] -6% | [3] 0% | [4] -18% | [5] 1.95% | [6] -10.7%

Oc1cccnc1CN1CCOCC1
inactive: [1] -3.55% | [2] -14.3% | [3] -12.6% | [4] 8.8% | [5] -6.15% | [6] 6.95%

CC1CN(C(=S)Nc2cccc3ccccc23)CC(C)O1 (stereo unspecified)
inactive: [1] 19.4% | [2] 36.5% | [3] 44.9% | [4] 22% | [5] 44.8% | [6] 7.8%

CCCOc1cc2c(cc1C(C)c1ccc(OCC)c(C)c1)OCO2 (stereo unspecified)
inactive: [1] -1.7% | [2] 0.75% | [3] -9.05% | [4] -94% | [5] -3.9% | [6] -5.1%

O=C(NN1C(=O)CS(=O)(=O)C1c1ccccc1F)c1ccncc1 (stereo unspecified)
inactive: [1] -8% | [2] -4.4% | [3] 8.3% | [4] -9.35% | [5] -0.1% | [6] 7.75%

NC(CCCCn1nnc2c(=O)[nH]cnc21)C(=O)O (stereo unspecified)
inactive: [1] -12.3% | [2] -26.2% | [3] 6% | [4] -36.9% | [5] 7.1% | [6] -15.6%

O=C(OCCOCBr)c1ccccc1
inactive: [1] -9.75% | [2] -32.5% | [3] 19.9% | [4] 18% | [5] 31.1% | [6] -14.3%

CCC(C)(N)C(=O)O (stereo unspecified)
inactive: [1] 10% | [2] 13.3% | [3] 5.1% | [4] 2.6% | [5] 18.2% | [6] 4.05%

CC(C)(C)OC(=O)C1C(=O)CC(c2ccccc2)C1c1ccccc1 (stereo unspecified)
inactive: [1] -3.05% | [2] -3% | [3] 1.25% | [4] -7.8% | [5] -5.7% | [6] -1.9%

CCOC(=O)c1ccc(N=c2sc3ccccc3nc2Nc2ccc(C(=O)OCC)cc2)cc1
inactive: [1] 2.75% | [2] -3.95% | [3] -2.05% | [4] 34% | [5] 2.3% | [6] 10.9%

O=C(O)c1cc2ccc(Cl)cc2c2cc(C(F)(F)F)ccc12
inactive: [1] 2.25% | [2] 27.8% | [3] 27.2% | [4] 50.9% | [5] 27.2% | [6] 53.7%

CC(=O)NNc1ncc(C(=O)/C=C/c2ccccc2C)s1
inactive: [1] 31.1% | [2] 16.1% | [3] 12.5% | [4] 29.1% | [5] 22.3% | [6] 36.6%

CC(=O)c1cc(C(C)=O)c2cc(C)cc(O)c2c1O
inactive: [1] 15.7% | [2] -13.9% | [3] 8.45% | [4] 1.9% | [5] 13.9% | [6] -9.7%

O=C(O)CNC(=S)SCc1ccccc1
inactive: [1] 10% | [2] -11.9% | [3] -11.1% | [4] -35.8% | [5] 11.2% | [6] 10.8%

COC(=O)C(C(=O)C(=O)Nc1c(Cl)cc([N+](=O)[O-])cc1Cl)c1nc2cc(C)c(C)cc2[nH]c1=O (stereo unspecified)
inactive: [1] 16.6% | [2] 3.1% | [3] 20.8% | [4] 14.3% | [5] -4.85% | [6] -9.75%

Cc1cc(C)cc(Sc2c([N+](=O)[O-])ncn2C)c1
inactive: [1] 7.65% | [2] 19.3% | [3] -16.7% | [4] 21.1% | [5] 29.2% | [6] 39.7%

— PubChem BioAssay (NCI)
